Experimental data from PubChem BioAssay (Tox21).
“And” between values parts separate entries of the source, which are not always exact repeats. Identical values can stand only once. Records with an inconclusive call do not appear. Some compounds were tested as several samples or in several runs, with calls that do not always agree. The source made the active and inactive calls. Unless noted, calls come from the whole dose curve; as a rule, active = well fitted curve in the direction sought with a large enough effect in the repeat runs; inconclusive = weak or mixed curves; inactive = no such curve, though single readings can be large; an effect the other way counts as inactive or inconclusive.

Tests used:
[1] = qHTS assay to identify small molecule that activate the aryl hydrocarbon receptor (AhR) signaling pathway - cell viability counter screen (AID 743086);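 note: HepG2 liver cells carrying the AhR DRE luciferase reporter; series mostly up to about 70 µM; nearly all actives have a fitted effect of over 45% in size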
Procedure, shortened: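 HepG2-AhR-luc (HG2L7.5c1) cells, 4000/well, treated 24 h at 37 C with compound; viability measured as CellTiter-Fluor fluorescence after 30 min in the same wells as the luciferase read.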

[2] = biological target: Peroxisome proliferator-activated receptor gamma (Homo sapiens) (UniProt P37231); assay: qHTS assay to identify small molecule agonists of the peroxisome proliferator-activated receptor gamma (PPARg) signaling pathway (AID 743094; active = well fitted activation curve with a large enough effect in the signal ratio in the repeat runs, not every such curve was filed as active; the % refers to the signal ratio)
Procedure, shortened: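 Quantitative HTS agonist mode: stable HEK293H line with UAS-beta-lactamase reporter under PPARg control, 17 h compound exposure at 37C, fluorescence after 1 h FRET substrate loading at room temperature.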

[3] = biological target: Peroxisome proliferator-activated receptor gamma (Homo sapiens) (UniProt P37231); assay: qHTS assay to identify small molecule antagonists of the peroxisome proliferator-activated receptor gamma (PPARg) signaling pathway (AID 743191; calls by dose curve; note: series mostly up to about 63 µM; nearly all actives have a fitted effect of over 30% in size)
Procedure, shortened: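 GeneBLAzer PPARg UAS-bla HEK293H cells, 5 h post-plating, exposed to compounds 17 h at 37C. LiveBLAzer B/G FRET substrate added for 1 h at room temperature; beta-lactamase reporter read by fluorescence intensity.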

[4] = qHTS assay to identify small molecule antagonists of the peroxisome proliferator-activated receptor gamma (PPARg) signaling pathway - cell viability counter screen (AID 743194); conditions: Potency: co-treated with 50 nM rosiglitazone; note: nearly all actives have a fitted effect of over 55% in size; note: potency is the fitted concentration of half-maximal effect
Procedure, shortened: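 Cytotoxicity counter screen in PPARg-bla HEK293H cells, same wells as reporter assay. Compounds plus 50 nM rosiglitazone (final) for 17 h at 37 C, then viability read by CellTiter-Glo luminescence.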

[5] = qHTS assay for small molecule agonists of the antioxidant response element (ARE) signaling pathway - cell viability counter screen (AID 743203; calls by dose curve; note: nearly all actives have a fitted effect of over 55% in size; note: potency is the fitted concentration of half-maximal effect)
Procedure, shortened: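 Seeded at 2,000 cells/well, ARE-bla HepG2 cells were incubated 5 hrs before compound addition. After 16 hrs of treatment at 37C with 5% CO2, CellTiter-Glo reagent was added and luminescence read 30 min later.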

[6] = qHTS assay for small molecule activators of the heat shock response signaling pathway - cell viability counter screen (AID 743209); note: nearly all actives have a fitted effect of over 50% in size
Procedure, shortened: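 First, HSE-bla HeLa cells were seeded at 1500 cells/well and kept overnight at 37 C. Next, compounds were pinned in and incubated 5 h. After the FRET substrate step, CellTiter-Glo was added and luminescence read 30 min later.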

[7] = qHTS assay for small molecule activators of the heat shock response signaling pathway (AID 743210; active = well fitted activation curve with a large enough effect in the signal ratio in the repeat runs, with a control signal flat, not every such curve was filed as active; the % refers to the signal ratio;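 note: HeLa cells with beta-lactamase reporter driven by heat shock elements; series mostly up to about 63 µM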)
Procedure, shortened: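 Quantitative high-throughput format using an engineered HeLa line in which heat shock response elements drive beta-lactamase; after 5 h with compound, cells received a B/G FRET substrate and fluorescence was read.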

[8] = biological target: Peroxisome proliferator-activated receptor delta (Homo sapiens) (UniProt Q03181); assay: qHTS assay to identify small molecule agonists of the peroxisome proliferator-activated receptor delta (PPARd) signaling pathway (AID 743212; calls by dose curve)
Procedure, shortened: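 Quantitative high-throughput agonist screen in a HEK293H beta-lactamase reporter line under UAS control. Compounds in DMSO, at 37 C. Fluorescence read after 2 h with FRET substrate at room temperature.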

[9] = qHTS assay to identify small molecule antagonists of the peroxisome proliferator-activated receptor delta (PPARd) signaling pathway - cell viability counter screen (AID 743213); note: nearly all actives have a fitted effect of over 50% in size; note: potency is the fitted concentration of half-maximal effect
Procedure, shortened: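 Luminescence from CellTiter-Glo, added after the bla read and incubated 30 min at room temperature, gives viability of HEK293H PPARd-bla cells exposed to compounds for 17 h at 37 C with 300 nM L165041.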

[10] = biological target: Peroxisome proliferator-activated receptor delta (Homo sapiens) (UniProt Q03181); assay: qHTS assay to identify small molecule antagonists of the peroxisome proliferator-activated receptor delta (PPARd) signaling pathway (AID 743215; active = well fitted inhibition curve with a large enough effect in the signal ratio in the repeat runs, not every such curve was filed as active; the % refers to the signal ratio;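 note: cells stimulated with agonist L165041 at 300 nM final during compound exposure; series mostly up to about 62 µM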)
Procedure, shortened: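 Inhibition of L165041-driven (300 nM final) PPARd signaling is scored in HEK293H UAS-bla cells. Exposure lasts 17 h at 37 C; beta-lactamase activity is then read by FRET substrate fluorescence after 2 h at room temperature.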

[11] = biological target: Vitamin D3 receptor (Homo sapiens) (UniProt P11473); assay: qHTS assay to identify small molecule agonists of the vitamin D receptor (VDR) signaling pathway (AID 743222; calls by dose curve)
Procedure, shortened: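 Quantitative HTS agonist-mode screen: compounds in DMSO were pin-transferred onto VDR-bla cells and incubated 16 h at 37C, 5% CO2. Reporter activity was detected with LiveBLAzer B/G FRET substrate after 2 h at room temperature.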

[12] = biological target: Vitamin D3 receptor (Homo sapiens) (UniProt P11473); assay: qHTS assay to identify small molecule antagonists of the vitamin D receptor (VDR) signaling pathway (AID 743223; active = well fitted inhibition curve with a large enough effect in the signal ratio in the repeat runs, not every such curve was filed as active; the % refers to the signal ratio)
Procedure, shortened: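 Agonist 1alpha,25-dihydroxyvitamin D3 (3 nM in well) was added with each compound to VDR-bla cells preincubated 4 h. Cells stood 16 h at 37C, then FRET substrate 2 h at room temperature; fluorescence intensity recorded.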

[13] = qHTS assay to identify small molecule agonists of the vitamin D receptor (VDR) signaling pathway - cell viability counter screen (AID 743224); note: nearly all actives have a fitted effect of over 50% in size; note: potency is the fitted concentration of half-maximal effect
Procedure, shortened: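 Viability is measured in the same wells as the VDR-bla reporter assay: after 16 h compound treatment and 2 h substrate loading, CellTiter-Glo is added and luminescence read 30 min later.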

[14] = qHTS assay for small molecule agonists of the antioxidant response element (ARE) signaling pathway (AID 743202; active = well fitted activation curve with a large enough effect in the signal ratio in the repeat runs, not every such curve was filed as active; the % refers to the signal ratio)
Procedure, shortened: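 Agonist mode reporter screen: HepG2 cells with ARE-controlled beta-lactamase are incubated with test compounds for 16 h at 37 C, and beta-lactamase activity is measured as fluorescence of cleaved B/G FRET substrate.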

[15] = qHTS assay to identify small molecule agonists of the peroxisome proliferator-activated receptor delta (PPARd) signaling pathway - cell viability counter screen (AID 743211); note: nearly all actives have a fitted effect of over 55% in size; note: potency is the fitted concentration of half-maximal effect
Procedure, shortened: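 Luminescent ATP viability assay (CellTiter-Glo, 30 min RT) in UAS-bla HEK293H cells carrying the PPAR delta reporter construct, 3000 cells/well, after a 17 h compound treatment at 37 C.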

[16] = qHTS assay to identify small molecule agonists of the farnesoid-X-receptor (FXR) signaling pathway - cell viability counter screen (AID 743218); note: nearly all actives have a fitted effect of over 45% in size; note: potency is the fitted concentration of half-maximal effect
Procedure, shortened: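 Cytotoxicity counter-screen run in parallel, same wells: FXR-UAS-bla HEK 293T cells dosed 16 h at 37 C, viability read by CellTiter-Glo luminescence after 30 min at room temperature.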

[17] = qHTS assay to identify small molecule antagonists of the farnesoid-X-receptor (FXR) signaling pathway - cell viability counter screen (AID 743221; active = well fitted cell-killing curve with a large enough effect in the repeat runs, not every such curve was filed as active; note: nearly all actives have a fitted effect of over 50% in size)
Procedure, shortened: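 In GeneBLAzer FXR-UAS-bla HEK 293T cells stimulated with 50 uM chenodeoxycholic acid (final), compounds acted for 16 h at 37 C. Viability was assessed afterwards by CellTiter-Glo luminescence.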

[18] = biological target: Bile acid receptor (Homo sapiens) (UniProt Q96RI1); assay: qHTS assay to identify small molecule antagonists of the farnesoid-X-receptor (FXR) signaling pathway (AID 743217; active = well fitted inhibition curve with a large enough effect in the signal ratio in the repeat runs, not every such curve was filed as active; the % refers to the signal ratio)
Procedure, shortened: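 Antagonist mode against 50 uM (final) chenodeoxycholic acid stimulation in FXR-bla HEK 293T cells, 16 h at 37 °C. Inhibition detected as reduced beta-lactamase activity via LiveBLAzer B/G FRET fluorescence after 2 h at room temperature.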

[19] = biological target: Bile acid receptor (Homo sapiens) (UniProt Q96RI1); assay: qHTS assay to identify small molecule agonists of the farnesoid-X-receptor (FXR) signaling pathway (AID 743220; active = well fitted activation curve with a large enough effect in the signal ratio in the repeat runs, not every such curve was filed as active; the % refers to the signal ratio)
Procedure, shortened: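 Beta-lactamase reporter under UAS control in GeneBLAzer FXR HEK 293T cells (5000/well) measured with LiveBLAzer FRET substrate after 2 h at room temperature. Compound exposure lasted 16 h at 37C.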

Measured: Potency

Chain of Peroxisome proliferator-activated receptor delta (Homo sapiens) (Q03181 whole entry, looked up): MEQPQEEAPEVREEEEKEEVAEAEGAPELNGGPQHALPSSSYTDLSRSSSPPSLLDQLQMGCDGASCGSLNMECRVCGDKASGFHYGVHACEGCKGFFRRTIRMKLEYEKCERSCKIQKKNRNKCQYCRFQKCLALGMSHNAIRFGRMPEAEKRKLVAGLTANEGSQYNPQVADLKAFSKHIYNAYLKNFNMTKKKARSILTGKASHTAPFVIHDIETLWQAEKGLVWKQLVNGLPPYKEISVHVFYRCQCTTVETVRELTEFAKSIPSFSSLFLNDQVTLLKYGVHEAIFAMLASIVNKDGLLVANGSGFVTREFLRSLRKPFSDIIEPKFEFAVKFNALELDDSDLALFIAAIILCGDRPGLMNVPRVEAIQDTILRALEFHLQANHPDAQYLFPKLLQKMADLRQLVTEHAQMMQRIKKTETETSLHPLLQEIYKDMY
Chain of Bile acid receptor (Homo sapiens) (Q96RI1 whole entry, looked up): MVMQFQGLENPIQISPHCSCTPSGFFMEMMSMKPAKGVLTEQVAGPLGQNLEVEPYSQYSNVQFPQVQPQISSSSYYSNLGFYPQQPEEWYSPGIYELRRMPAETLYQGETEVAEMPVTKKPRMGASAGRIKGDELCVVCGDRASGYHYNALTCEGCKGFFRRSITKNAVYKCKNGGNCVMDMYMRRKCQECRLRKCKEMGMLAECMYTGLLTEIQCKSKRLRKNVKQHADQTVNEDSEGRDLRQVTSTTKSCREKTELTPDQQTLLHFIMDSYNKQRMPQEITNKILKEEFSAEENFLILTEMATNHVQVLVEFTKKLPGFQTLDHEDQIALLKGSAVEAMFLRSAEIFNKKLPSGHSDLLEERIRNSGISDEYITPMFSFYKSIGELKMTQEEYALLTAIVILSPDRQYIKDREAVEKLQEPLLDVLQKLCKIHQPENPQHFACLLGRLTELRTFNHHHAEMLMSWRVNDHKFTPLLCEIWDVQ
Chain of Peroxisome proliferator-activated receptor gamma (Homo sapiens) (P37231 whole entry, looked up): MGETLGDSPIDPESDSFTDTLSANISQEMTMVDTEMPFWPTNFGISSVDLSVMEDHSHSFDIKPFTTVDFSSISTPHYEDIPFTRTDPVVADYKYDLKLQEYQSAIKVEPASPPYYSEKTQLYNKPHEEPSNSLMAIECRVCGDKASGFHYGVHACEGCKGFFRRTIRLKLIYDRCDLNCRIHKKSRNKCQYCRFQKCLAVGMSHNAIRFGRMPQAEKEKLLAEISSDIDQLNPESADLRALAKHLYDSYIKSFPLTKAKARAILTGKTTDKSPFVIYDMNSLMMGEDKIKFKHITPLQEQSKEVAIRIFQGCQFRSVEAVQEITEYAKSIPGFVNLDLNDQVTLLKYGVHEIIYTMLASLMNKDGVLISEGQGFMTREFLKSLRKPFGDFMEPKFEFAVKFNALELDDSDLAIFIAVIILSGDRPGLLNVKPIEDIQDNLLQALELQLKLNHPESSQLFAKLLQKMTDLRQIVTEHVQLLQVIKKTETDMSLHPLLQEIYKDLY
Chain of Vitamin D3 receptor (Homo sapiens) (P11473 whole entry, looked up): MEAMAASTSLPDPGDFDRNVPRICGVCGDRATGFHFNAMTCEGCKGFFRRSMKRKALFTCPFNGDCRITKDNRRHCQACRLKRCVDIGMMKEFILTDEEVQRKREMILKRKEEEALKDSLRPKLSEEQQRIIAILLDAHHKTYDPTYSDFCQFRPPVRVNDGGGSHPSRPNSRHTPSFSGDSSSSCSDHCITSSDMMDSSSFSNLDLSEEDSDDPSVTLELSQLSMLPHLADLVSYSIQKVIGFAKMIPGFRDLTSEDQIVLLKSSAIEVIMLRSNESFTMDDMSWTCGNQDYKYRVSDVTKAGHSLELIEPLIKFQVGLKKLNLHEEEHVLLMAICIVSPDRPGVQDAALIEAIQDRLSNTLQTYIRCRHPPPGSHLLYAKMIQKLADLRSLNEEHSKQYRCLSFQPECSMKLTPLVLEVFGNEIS

CC(Cc1ccccc1)NCc1ccccc1Cl (stereo not drawn)
not listed: [14] | [15] | [16] | [17] | [18] | [19]
inactive: all other assays above

O=C(O)CCCOc1ccc(Cl)cc1Cl
inactive and 27.8 µM (active): [5]
inactive: [1] | [4] | [14] | [6] | [7] | [9] | [11] | [13]

O=C(O)c1ccc(=O)[nH]c1
inactive: [5] | [6] | [7] | [15] | [9] | [16] | [17] | [12]

CCCN(CCOc1c(Cl)cc(Cl)cc1Cl)C(=O)n1ccnc1
not listed: [3] | [5] | [6] | [11] | [12] | [14] | [17]
inactive: all other assays above

NP(N)(=O)NC(=O)c1ccc(F)cc1
not listed: [3] | [12] | [17] | [18] | [19]
inactive: all other assays above

CCCCCCCCCCCCCCCl
not listed: [3] | [18] | [19]
inactive: all other assays above

FC(Cl)(Cl)C(F)(Cl)Cl
not listed: [2] | [3] | [6] | [8] | [10] | [18] | [19]
inactive: all other assays above

CCCN(CCC)C(=O)Cc1c(-c2ccc(Cl)cc2)nc2ccc(Cl)cn12
not listed: [3] | [11] | [12] | [14] | [18]
inactive: all other assays above

COc1cc(CC#N)cc(OC)c1OC
inactive: [4] | [14] | [5] | [6] | [7] | [9] | [17] | [11] | [12]

CCOC(C(=O)OCCN(C)C)(c1ccccc1)c1ccccc1
not listed: [1] | [2] | [6] | [8] | [10] | [14]
inactive: all other assays above

O=[N+]([O-])/C=C/c1ccccc1
active: [4] 31.4 µM and 24.5 µM | [5] 22 µM and 15.4 µM | [15] 14 µM and 17.4 µM | [9] 44.4 µM | [16] 19.8 µM and 15.5 µM | [13] 49 µM
inactive: [1] | [6] | [19] | [11] | [12]

Nc1ccccc1C(=O)OCC(O)CO (stereo not drawn)
inactive: [14] | [5] | [7] | [15] | [9] | [10] | [17] | [11] | [12] | [13]

CCOc1cccc(C2(N3CCN(c4ccccc4)CC3)CCC(C)CC2)c1 (stereo not drawn)
not listed: [7] | [18] | [19]
inactive: all other assays above

CCC1CCC(=O)O1 (stereo not drawn)
inactive: [1] | [5] | [7] | [15] | [8] | [9] | [10] | [16] | [11]

C[C@@H]1C[C@@H]([C@H](O)CC2CC(=O)NC(=O)C2)C(=O)[C@@H](C)C1
not listed: [1] | [3] | [6] | [8] | [10] | [11] | [12] | [14]
inactive: all other assays above

CCC(=O)O[C@@H]1C=C2CCC3C(CCC4(C)C3CC[C@@H]4OC(=O)CC)C2CC1 (stereo partly drawn)
not listed: [1] | [2] | [5] | [12] | [14] | [18] | [19]
inactive: all other assays above

CC[N+]1(CCOC(=O)C(O)(c2ccccc2)c2ccccc2)CCCCC1
not listed: [13] | [14]
inactive: all other assays above

COc1ccc(C(=O)c2c(C)n(CCN3CCOCC3)c3ccccc23)cc1
not listed: [3] | [4] | [5] | [11] | [12] | [16] | [18]
inactive: all other assays above

COc1ccc2c(c1OC)C(=O)O[C@H]2[C@@H]1c2cc3c(cc2CCN1C)OCO3
not listed: [11] | [12] | [18] | [19]
inactive: all other assays above
